For some assays here: Entries with a potency or affinity are not part of this list. Activity calls are given as the source filed them. The rule behind the calls is not given here.
Each compound was assayed against Plasmodium falciparum protein kinase 6 (PK6, PF3D7_1337100) (UniProt Q8IDW1) (assay: PfPK6 kinase inhibitors, biochemical, TCAMS library (AID 1159586)). Settings: recombinant PfPK6, Kinase-Glo ATP depletion luminescence.
Chain of Plasmodium falciparum protein kinase 6 (PK6, PF3D7_1337100) (Q8IDW1 1-305): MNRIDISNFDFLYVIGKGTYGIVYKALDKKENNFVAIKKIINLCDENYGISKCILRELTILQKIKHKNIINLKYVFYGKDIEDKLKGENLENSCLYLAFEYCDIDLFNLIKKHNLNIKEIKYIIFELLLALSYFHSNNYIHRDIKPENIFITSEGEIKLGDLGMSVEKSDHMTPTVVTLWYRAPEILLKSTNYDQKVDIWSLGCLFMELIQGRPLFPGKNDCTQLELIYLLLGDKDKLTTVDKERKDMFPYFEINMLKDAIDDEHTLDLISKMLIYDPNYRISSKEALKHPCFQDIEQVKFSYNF

outcome, inactive:
CN(C)CCCNCc1ccc(-c2ccc(C(F)(F)F)cc2)cc1
Fc1ccccc1COc1ccc(Nc2ncnc3ccc(-c4nnc(C(F)(F)F)o4)cc23)cc1Cl
O=C(Nc1ccc([N+](=O)[O-])cc1)c1nn(-c2ccccc2)cc1N=Cc1cccc(O)c1
Cc1cccc2[nH]c(-c3ccc(-c4ccc(NC(=O)N[C@@H]5C[C@H]5c5ccccc5)cc4)cc3)nc12
O=c1cc(NCCCCNCc2ccc(Br)c(Br)c2)[nH]c2ccccc12
O=S1N=C(NCCCN(Cc2cccs2)c2ccccn2)C(NCc2ccccc2)=N1 (stereo not given)
COc1ccccc1NC(=O)NC1CCN(CCCCCNC(=O)/C=C/c2ccc(Cl)c(Cl)c2)CC1
CC(=O)Oc1cc(C)ccc1C1CCN(CCCCNC(=O)c2ccc(-c3ccc(C(F)(F)F)cc3)cc2)CC1
O=c1cc(NCCCNCc2csc(Br)c2Sc2ccc(Cl)cc2)[nH]c2ccccc12
Cc1cccc2[nH]c(-c3ccc(-c4cccc(NC(=O)Nc5ccsc5)c4)s3)nc12
CCCCCCP(=O)(COc1ccc(CCN(CC(O)COc2cccc3[nH]c(C(N)=O)cc23)CC(O)COc2cccc3[nH]c(C(N)=O)cc23)cc1)OCCCC (stereo not given)
COc1ccc(-c2csc3ncnc(Cl)c23)cc1
C[C@H](Cc1ccc(Oc2ccc(C[C@@H](C)NC[C@H](O)c3cccc(Cl)c3)cc2)cc1)NC[C@H](O)c1cccc(Cl)c1
CCCCCCCN1CC[C@@H](CCCc2ccnc3ccc(OCCN4CCNCC4)cc23)[C@@H](CC)C1
O=C(Cc1ccc(-c2ccccc2)cc1)N[C@H]1CCN(Cc2ccc(OCCCN3CCCCC3)cc2)C1
Cc1cc(C)n(-c2nc(Nc3cccc(C(F)(F)F)c3)nc(-n3nc(C)cc3C)n2)n1
O=C(NCc1cccc(F)c1)Nc1cccc(-c2ccc(-c3nc4ccc(F)cc4[nH]3)cc2)c1
NC(=O)C1CCN(Cc2cccc(-c3ccc(-c4nc5ccc(C(F)(F)F)cc5[nH]4)cc3)c2)CC1
CCCC[C@@H](C(=O)NCCc1ccc(Cl)cc1)N1C(=O)CCC1C(=O)Nc1ccc(Cl)c(Cl)c1 (stereo not given in full)
Nc1ncc(-c2ccc(F)cc2)c2ccc(-c3cccc(F)c3)cc12
c1ccc(CCNCc2ccc(-c3cccc(-c4nc5ccccc5[nH]4)c3)cc2)nc1
CCCCN1CCN(CCCCNc2c3ccccc3nc3ccccc23)CC1
CCCCCCN1CCCN(Cc2ccc(C(=O)Nc3ccc(Cl)cc3)cc2)CC1
COc1ccc(-c2cccc(NC(=O)c3ccc(C#N)cc3)c2)cc1CN1CCCN(C)CC1
CCCCCN1CCCC(NS(=O)(=O)c2ccc(C(=O)Nc3ccc(C(F)(F)F)cc3)cc2)C1 (stereo not given)
Cc1cc(O)c(CN(C)Cc2ccc(N(C)C)cc2)cc1C(C)C
CNC(=O)CSc1nnc(-c2ccc(C)cc2)c(-c2ccc(C)cc2)n1
Cc1cc(C)c(NC(=O)NC2CCN(CCCCCNC(=O)/C=C/c3ccc(Cl)c(Cl)c3)CC2)c(C)c1
Cn1c(=O)n(C)c2cc(CNCCNc3ccnc4cc(Cl)ccc34)ccc21
CC(OC(=O)c1ccc(C(=O)NCC2CC2)cc1)C(C)(C)C (stereo not given)
CCc1c(CCNCCCCCCNCCc2ccc([N+](=O)[O-])cc2)ccc(O)c1O
CS(=O)(=O)c1ccc(CCNCc2ccc(-c3cccc(-c4nc5ccccc5[nH]4)c3)cc2)cc1
CC[C@H](C)CNC(=O)c1cncc(-c2cccc(CNCCCc3ccccc3)c2)c1
Cc1cccc2[nH]c(-c3ccc(-c4cccc(NC(=O)c5ccncc5)c4)cc3)nc12
Cc1cc2nc(/N=C(\N)NC(=O)NC3CCCCC3)nc(C)c2cc1C
CN1CCN(CCCN(Cc2ccc(-c3cccc(CNC4CCCC4)c3)cc2)C(=O)/C=C/c2ccccc2)CC1
CCNc1cc(C(=O)N[C@@H](Cc2ccccc2)[C@H](O)CNC2CCC(C(C)(C)C)CC2)cc(N2CCCC2=O)c1 (stereo not given in full)
CC(=O)Nc1ccc(C(=O)Nc2ccc(-c3cccc(-c4nc5ccccc5[nH]4)c3)cc2)cn1
Cc1cc2c(cc1C(F)(F)F)N(C(=O)Nc1cccc(C(=O)NC3CCN(Cc4ccccc4)CC3)c1)CC2
Fc1ccc2nc(-c3cccc(-c4cccc(CNCCc5ccncc5)c4)c3)[nH]c2c1

These compounds were tested against Protein kinase 7 (PK7), Plasmodium falciparum 3D7 (PF3D7_0213400) (UniProt Q7YTF7) (assay: inhibition of Plasmodium PK7 catalytic activity – biochemical, TCAMS antimalarial set, Kinase-Glo luminescence (AID 1159587)). Settings: recombinant PfPK7, Kinase-Glo ATP depletion luminescence.
Chain of Protein kinase 7 (PK7), Plasmodium falciparum 3D7 (PF3D7_0213400) (Q7YTF7 1-343): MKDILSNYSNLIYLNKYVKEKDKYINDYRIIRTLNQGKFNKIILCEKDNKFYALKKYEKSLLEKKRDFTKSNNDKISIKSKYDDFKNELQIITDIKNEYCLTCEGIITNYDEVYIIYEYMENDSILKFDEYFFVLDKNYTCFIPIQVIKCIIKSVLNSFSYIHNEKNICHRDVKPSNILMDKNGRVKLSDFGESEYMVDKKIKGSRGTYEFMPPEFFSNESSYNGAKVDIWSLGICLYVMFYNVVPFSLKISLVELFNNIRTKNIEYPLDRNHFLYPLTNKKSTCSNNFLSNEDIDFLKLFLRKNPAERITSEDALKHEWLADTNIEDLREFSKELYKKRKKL

outcome, inactive:
CN(C)CCCNCc1ccc(-c2ccc(C(F)(F)F)cc2)cc1
Fc1ccccc1COc1ccc(Nc2ncnc3ccc(-c4nnc(C(F)(F)F)o4)cc23)cc1Cl
O=C(Nc1ccc([N+](=O)[O-])cc1)c1nn(-c2ccccc2)cc1N=Cc1cccc(O)c1
Cc1cccc2[nH]c(-c3ccc(-c4ccc(NC(=O)N[C@@H]5C[C@H]5c5ccccc5)cc4)cc3)nc12
O=c1cc(NCCCCNCc2ccc(Br)c(Br)c2)[nH]c2ccccc12
O=S1N=C(NCCCN(Cc2cccs2)c2ccccn2)C(NCc2ccccc2)=N1 (stereo not given)
COc1ccccc1NC(=O)NC1CCN(CCCCCNC(=O)/C=C/c2ccc(Cl)c(Cl)c2)CC1
CC(=O)Oc1cc(C)ccc1C1CCN(CCCCNC(=O)c2ccc(-c3ccc(C(F)(F)F)cc3)cc2)CC1
O=c1cc(NCCCNCc2csc(Br)c2Sc2ccc(Cl)cc2)[nH]c2ccccc12
Cc1cccc2[nH]c(-c3ccc(-c4cccc(NC(=O)Nc5ccsc5)c4)s3)nc12
CCCCCCP(=O)(COc1ccc(CCN(CC(O)COc2cccc3[nH]c(C(N)=O)cc23)CC(O)COc2cccc3[nH]c(C(N)=O)cc23)cc1)OCCCC (stereo not given)
COc1ccc(-c2csc3ncnc(Cl)c23)cc1
C[C@H](Cc1ccc(Oc2ccc(C[C@@H](C)NC[C@H](O)c3cccc(Cl)c3)cc2)cc1)NC[C@H](O)c1cccc(Cl)c1
CCCCCCCN1CC[C@@H](CCCc2ccnc3ccc(OCCN4CCNCC4)cc23)[C@@H](CC)C1
O=C(Cc1ccc(-c2ccccc2)cc1)N[C@H]1CCN(Cc2ccc(OCCCN3CCCCC3)cc2)C1
Cc1cc(C)n(-c2nc(Nc3cccc(C(F)(F)F)c3)nc(-n3nc(C)cc3C)n2)n1
O=C(NCc1cccc(F)c1)Nc1cccc(-c2ccc(-c3nc4ccc(F)cc4[nH]3)cc2)c1
NC(=O)C1CCN(Cc2cccc(-c3ccc(-c4nc5ccc(C(F)(F)F)cc5[nH]4)cc3)c2)CC1
CCCC[C@@H](C(=O)NCCc1ccc(Cl)cc1)N1C(=O)CCC1C(=O)Nc1ccc(Cl)c(Cl)c1 (stereo not given in full)
Nc1ncc(-c2ccc(F)cc2)c2ccc(-c3cccc(F)c3)cc12
c1ccc(CCNCc2ccc(-c3cccc(-c4nc5ccccc5[nH]4)c3)cc2)nc1
CCCCN1CCN(CCCCNc2c3ccccc3nc3ccccc23)CC1
CCCCCCN1CCCN(Cc2ccc(C(=O)Nc3ccc(Cl)cc3)cc2)CC1
COc1ccc(-c2cccc(NC(=O)c3ccc(C#N)cc3)c2)cc1CN1CCCN(C)CC1
CCCCCN1CCCC(NS(=O)(=O)c2ccc(C(=O)Nc3ccc(C(F)(F)F)cc3)cc2)C1 (stereo not given)
Cc1cc(O)c(CN(C)Cc2ccc(N(C)C)cc2)cc1C(C)C
CNC(=O)CSc1nnc(-c2ccc(C)cc2)c(-c2ccc(C)cc2)n1
Cc1cc(C)c(NC(=O)NC2CCN(CCCCCNC(=O)/C=C/c3ccc(Cl)c(Cl)c3)CC2)c(C)c1
Cn1c(=O)n(C)c2cc(CNCCNc3ccnc4cc(Cl)ccc34)ccc21
CC(OC(=O)c1ccc(C(=O)NCC2CC2)cc1)C(C)(C)C (stereo not given)
CCc1c(CCNCCCCCCNCCc2ccc([N+](=O)[O-])cc2)ccc(O)c1O
CS(=O)(=O)c1ccc(CCNCc2ccc(-c3cccc(-c4nc5ccccc5[nH]4)c3)cc2)cc1
CC[C@H](C)CNC(=O)c1cncc(-c2cccc(CNCCCc3ccccc3)c2)c1
Cc1cccc2[nH]c(-c3ccc(-c4cccc(NC(=O)c5ccncc5)c4)cc3)nc12
Cc1cc2nc(/N=C(\N)NC(=O)NC3CCCCC3)nc(C)c2cc1C
CN1CCN(CCCN(Cc2ccc(-c3cccc(CNC4CCCC4)c3)cc2)C(=O)/C=C/c2ccccc2)CC1
CCNc1cc(C(=O)N[C@@H](Cc2ccccc2)[C@H](O)CNC2CCC(C(C)(C)C)CC2)cc(N2CCCC2=O)c1 (stereo not given in full)
CC(=O)Nc1ccc(C(=O)Nc2ccc(-c3cccc(-c4nc5ccccc5[nH]4)c3)cc2)cn1
Cc1cc2c(cc1C(F)(F)F)N(C(=O)Nc1cccc(C(=O)NC3CCN(Cc4ccccc4)CC3)c1)CC2
Fc1ccc2nc(-c3cccc(-c4cccc(CNCCc5ccncc5)c4)c3)[nH]c2c1

— PubChem BioAssay
